Screening results deposited in PubChem by several laboratories.
V-ATPase pH – alters yeast V-ATPase proton transport; S. cerevisiae, pHLuorin cytosolic pH fluorescence; response, % at 10 µM; hit rate 0.37% among 350,000; in the data active = response mostly above about 7.3%, no sharp cut-off; inactive = mostly below about 5.4%; note: actives read high
NPR2 activator – GC-B (human) receptor activation. P20594. HEK293-GC-B cells, CNP EC30, cGMP TR-FRET; 0% at EC30 CNP, 100% saturating CNP. activation, % at 10 µM. hit rate 0.11% among 370,000. AID 1920062;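 active = activation at 10 µM reaching about 35% in either raw or pattern-adjusted values, limit read from the data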
Rce1 inh – yeast Ras-converting enzyme inhibition | Q03530 | AID 2563 | calls only | hit rate 0.27% among 290,000 | yeast membranes, quenched prenylated peptide cleavage fluorescence;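 active = fall in fluorescence gain of 50% or more versus controls, with final raw signal at or below 3038400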
Target sequence (Q03530 whole entry, looked up): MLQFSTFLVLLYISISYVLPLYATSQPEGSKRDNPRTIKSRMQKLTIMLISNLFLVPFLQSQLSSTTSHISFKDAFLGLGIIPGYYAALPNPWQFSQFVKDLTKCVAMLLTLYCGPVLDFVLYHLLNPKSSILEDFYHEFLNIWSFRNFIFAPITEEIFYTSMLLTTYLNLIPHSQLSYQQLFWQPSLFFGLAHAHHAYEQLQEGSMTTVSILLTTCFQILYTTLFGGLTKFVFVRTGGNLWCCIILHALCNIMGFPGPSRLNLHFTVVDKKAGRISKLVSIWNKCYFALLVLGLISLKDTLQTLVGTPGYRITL
NSD2 inh – inhibitors of human histone methyltransferase NSD2. O96028. NSD2 peptide methylation, AlphaScreen, 120 min. inhibition, % at 12.5 µM. hit rate 0.54% among 310,000; in the data active = inhibition above about 50%
Efflux pump inh – blocks antifungal efflux pumps in multiplex yeast assay; S. cerevisiae Candida pump triplex, Nile Red efflux; inhibition, % at 10 µM; hit rate 0.44% among 330,000; AID 485275;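 active = plate passing quality check with inhibition over a set limit, or well fluorescence over plate mean plus 4 SD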;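 note: Nile Red retained in pooled yeast measured as flow cytometry median fluorescence; higher means more Nile Red kept so more efflux inhibition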
NPR1 activator – GC-A (human) enzyme activation; activation, % at 10 µM; P16066; AID 1671463; hit rate 0.14% among 370,000; HEK293 GC-A cells, cGMP TR-FRET, EC30 ANP; 0% at EC30 ANP, 100% saturating ANP; in the data active = activation above about 40%
Yeast cmpd fluor – flagged as fluorescent in efflux inhibitor counter-screen; shares compounds with Efflux pump inh; S. cerevisiae AD/pABC3, compound fluorescence, flow cytometry; fluorescence ratio to DMSO, % at 10 µM; hit rate 4% among 1,700; AID 588517;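 active = fluorescence ratio to DMSO above its plate's cutoff, the plate mean ratio plus 5 SD, cut at about 210% in these data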;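 note: unstained yeast with no Nile Red so the signal is compound autofluorescence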
CaMdr1 efflux inh – inhibitors of Candida albicans Mdr1 efflux pump; shares compounds with Efflux pump inh; S. cerevisiae AD/CaMDR1, Nile Red efflux, flow cytometry; inhibition, % at 10 µM; hit rate 1% among 1,700; in the data active = inhibition above about 26%;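 note: higher means more Nile Red retained so more efflux inhibition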
CaCdr2 efflux inh – inhibitors of Candida albicans Cdr2 efflux pump; shares compounds with Efflux pump inh; S. cerevisiae AD/CaCDR2, Nile Red retention, flow cytometry; Nile Red retention ratio vs DMSO, % at 10 µM; hit rate 4% among 1,700; AID 588520; in the data active = Nile Red retention ratio vs DMSO above about 190%;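 note: higher ratio means more blocking of Cdr2 efflux of the dye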
Cdr1 pump inh – Candida Cdr1 efflux pump inhibition; shares compounds with Efflux pump inh; hit rate 1% among 1,700; inhibition, % at 10 µM; AID 588522; S. cerevisiae AD/CaCDR1, Nile Red efflux, flow cytometry;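 active = inhibition above the screen-wide mean plus twice its standard deviation, cut at about 32% in these data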
Large screens that a line does not name were inactive (follow-up assays come after a bar, where shown). A selection: hits, their analogues and other compounds. The true share with any hit is near 1.6%.

COc1ccc(/C=C/C(=O)O)cc1	none (no result: Rce1 inh, NSD2 inh)
CCCCOc1ccc(C(=O)NC2CCCCN(CC)C2=O)cc1 (stereo not given)	none (no result: V-ATPase pH, Rce1 inh, NSD2 inh, Efflux pump inh)
O=c1[nH]c(C2CCN(S(=O)(=O)c3ccccc3C(F)(F)F)CC2)nc2c1nnn2Cc1ccccc1	Efflux pump inh 3.1 | Yeast cmpd fluor inactive | CaMdr1 efflux inh inactive | CaCdr2 efflux inh inactive | Cdr1 pump inh inactive
CCNC(=O)C1CCCN(C(=O)c2ccccc2F)CC1 (stereo not given)	none (no result: V-ATPase pH, Rce1 inh, Efflux pump inh)
COc1ccccc1Cn1nnc2c(=O)[nH]c(C3CCN(C(=O)c4ccc(F)cc4)CC3)nc21	none
COc1ccc(S(=O)(=O)N2CCOCC2)cc1NC(=O)COC(=O)CC1CC2CCC1C2 (stereo not given)	Efflux pump inh 0.8 (no result: Rce1 inh) | Yeast cmpd fluor inactive | CaMdr1 efflux inh inactive | CaCdr2 efflux inh inactive | Cdr1 pump inh inactive
C/C(Cl)=C\C[N+](C)(C)CC(=O)OCCc1ccccc1	Efflux pump inh 0.5 | Yeast cmpd fluor inactive | CaMdr1 efflux inh inactive | CaCdr2 efflux inh inactive | Cdr1 pump inh inactive
O=C(CCN1CCCCCC1)Nc1ccc2c(c1)OCCO2	Efflux pump inh 0.6 | Yeast cmpd fluor inactive | CaMdr1 efflux inh inactive | CaCdr2 efflux inh inactive | Cdr1 pump inh inactive
O=C(O)CN1C(=O)C=CC1=O	none (no result: Rce1 inh, Efflux pump inh)
CCOC(=O)N1CCC2(CC1)NCCc1c2[nH]c2ccccc12	Efflux pump inh 0.9 | Yeast cmpd fluor inactive | CaMdr1 efflux inh inactive | CaCdr2 efflux inh inactive | Cdr1 pump inh inactive
O=C1C=CC(=O)N1c1cccc(-c2ccccc2)c1	V-ATPase pH 32, Efflux pump inh 2.6 | Yeast cmpd fluor inactive | CaMdr1 efflux inh inactive | CaCdr2 efflux inh inactive | Cdr1 pump inh inactive
Cc1ccc(Cn2nnc3c(=O)[nH]c(C4CCN(S(=O)(=O)c5ccccc5)CC4)nc32)cc1	none | Yeast cmpd fluor inactive | CaMdr1 efflux inh inactive | CaCdr2 efflux inh inactive | Cdr1 pump inh inactive
Cc1cccc(C(=O)N2CCC(=O)N(C(COCc3cccc(C(F)(F)F)c3)Cc3ccccc3)CC2)c1 (stereo not given)	Efflux pump inh 1.0 (no result: NSD2 inh) | Yeast cmpd fluor inactive | CaMdr1 efflux inh inactive | CaCdr2 efflux inh inactive | Cdr1 pump inh inactive
c1ccc2cc3[nH]c(CNc4nc(N5CCOCC5)nc5c4ncn5-c4ccsc4)nc3cc2c1	none (no result: V-ATPase pH, Rce1 inh, Efflux pump inh)
CC(CCc1ccccc1)NC(=O)c1ccc(NC(=O)c2cccc(Br)c2)cc1 (stereo not given)	Efflux pump inh 6.5 | Yeast cmpd fluor inactive | CaMdr1 efflux inh inactive | CaCdr2 efflux inh inactive | Cdr1 pump inh inactive
Cn1ccnc1C(=O)O[C@@H]1CCC[C@@]2(C(=O)N(Cc3ccccc3)c3ccccc32)[C@H]1NC(=O)CCc1ccccc1	none (no result: V-ATPase pH, Rce1 inh, NSD2 inh, Efflux pump inh)
C=CCN1C(=O)[C@@H](CC(=O)NCCCOC)[C@]2(C(=O)OC)CCCCC=C12	none (no result: V-ATPase pH, Rce1 inh, Efflux pump inh)
O=C(CN1CCN(S(=O)(=O)c2ccc(F)cc2)CC1)c1ccc(O)c(O)c1	none (no result: NSD2 inh)
CC1=CN2C(=NC(=O)CC2(C)C(=O)N(CC(=O)NC2CCCC2)Cc2ccccc2)C=C1 (stereo not given)	Rce1 inh inconclusive
Cc1cc(C)n2c(Br)c(CSc3nc4ccccc4s3)nc2n1	Efflux pump inh 8.0 | Yeast cmpd fluor inactive | CaMdr1 efflux inh inactive | CaCdr2 efflux inh inactive | Cdr1 pump inh inactive
O=C/C=C/c1coc2ccc3ccccc3c2c1=O	none (no result: V-ATPase pH)
